The values that follow come from PubChem BioAssay (NCI).

The panel holds about 83,000 compounds, 20% with a hit somewhere; the sample as a whole holds those more often.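 Values shown are percent growth following 48 h exposure of cells in 96-well plates to a single concentration of compound; below 10 was considered active.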 Values without a mark were called inactive. Active and inactive are the calls of the source.

Test systems include SK-MEL-2 melanoma; EKVX NSCLC; SN12C renal; UO-31 renal; TK-10 renal; ACHN renal; A498 renal; CCRF-CEM leukemia; MOLT-4 leukemia; SR leukemia; RPMI-8226 leukemia; OVCAR-8 ovarian; OVCAR-5 ovarian; OVCAR-4 ovarian; SK-OV-3 ovarian; IGROV1 ovarian; OVCAR-3 ovarian; HS 578T breast; NCI/ADR-RES ovarian.
Common to all, as to assay: NCI-60 one-dose screen, 48 h (100 = growth as untreated, 0 = no growth, -100 = all killed)
Conditions in all cases: 10 µM unless noted

With `Nc1nc(Cl)c2c(C(F)(F)F)cn(CC3CCNCC3)c2n1`, the growth was 87.9% in the assay on SK-MEL-2 melanoma; 88.8% with EKVX NSCLC; 85.7% with SN12C renal; 91.6% in the assay on UO-31 renal; 91.5% in the assay on TK-10 renal; 104% in the assay with ACHN renal. Also, the growth was 107% with A498 renal; 51.9% in the assay with CCRF-CEM leukemia; 45.8% with MOLT-4 leukemia; -38.7% (active) in the assay with SR leukemia; 83.7% in the assay on RPMI-8226 leukemia; -16.3% (active) in the assay on OVCAR-8 ovarian. Moreover, the growth was 110% in the assay with OVCAR-5 ovarian; 101% in the assay on OVCAR-4 ovarian; 107% in the assay with SK-OV-3 ovarian; -62.8% (active) in the assay on IGROV1 ovarian; 94.7% in the assay with OVCAR-3 ovarian; 88.7% with HS 578T breast. In addition, the growth in the assay on NCI/ADR-RES ovarian was 109%.
In the case of `Clc1ccc2c(NCCNc3nc(Cl)nc4ccccc34)ccnc2c1`, the growth is -73.2% (active) in the assay with SK-MEL-2 melanoma; -9.06% (active) with EKVX NSCLC; -76.6% (active) with SN12C renal; -95.6% (active) with UO-31 renal; -79.3% (active) in the assay on TK-10 renal; -97.7% (active) in the assay with ACHN renal. Moreover, the growth in the assay with A498 renal was 92.3%; in the assay on CCRF-CEM leukemia, -58.7% (active); in the assay with MOLT-4 leukemia, -52.4% (active); in the assay with SR leukemia, -27.3% (active); with RPMI-8226 leukemia, -50.7% (active); in the assay on OVCAR-8 ovarian it was -62.5% (active). Also, the growth is -49.9% (active) in the assay on OVCAR-5 ovarian; -72% (active) in the assay on OVCAR-4 ovarian; -80.4% (active) in the assay with SK-OV-3 ovarian; -85% (active) in the assay with IGROV1 ovarian; -78% (active) in the assay on OVCAR-3 ovarian; -41.9% (active) with HS 578T breast. Also, the growth with NCI/ADR-RES ovarian was 38.5%.
Regarding `CCOc1ccccc1C(=O)N1CCN(c2cc(Cl)cc(Cl)c2)CC1`, the growth with SK-MEL-2 melanoma is 18.5%; in the assay on EKVX NSCLC it was 34.1%; in the assay on SN12C renal, 25.7%; in the assay with UO-31 renal, 24.9%; in the assay with TK-10 renal, 55.5%; with ACHN renal it was 21.9%. Besides, the growth is 6.38% (active) with A498 renal; 7.43% (active) in the assay with CCRF-CEM leukemia; 7.37% (active) in the assay on MOLT-4 leukemia; 6.79% (active) in the assay on SR leukemia; 1.53% (active) in the assay on RPMI-8226 leukemia; 11.2% in the assay with OVCAR-8 ovarian. Further, the growth is 46.6% in the assay on OVCAR-5 ovarian; 31.7% in the assay on OVCAR-4 ovarian; 25.8% with SK-OV-3 ovarian; 13.8% with IGROV1 ovarian; -22.7% (active) with OVCAR-3 ovarian; 41.3% in the assay on HS 578T breast. In the assay with NCI/ADR-RES ovarian, the growth is 14.5%.
Take `COc1cc(/C=C\c2cc(/C=C\c3ccc(O)c(OC)c3)n(C(=O)CNc3ccccc3OC)n2)ccc1O`: the growth is 61.2% with SK-MEL-2 melanoma; 91.6% in the assay with EKVX NSCLC; 75.4% in the assay with SN12C renal; 46.4% with UO-31 renal; 113% in the assay on TK-10 renal; 45.3% with ACHN renal. Moreover, the growth in the assay on A498 renal was 105%; in the assay with CCRF-CEM leukemia, 45.2%; with MOLT-4 leukemia, 58.6%; in the assay on SR leukemia, 2.38% (active); with RPMI-8226 leukemia it was 80.1%; in the assay on OVCAR-8 ovarian, 84.6%. The growth was 102% in the assay with OVCAR-5 ovarian; 84.2% in the assay with OVCAR-4 ovarian; 83.8% in the assay with SK-OV-3 ovarian; 90.5% in the assay on IGROV1 ovarian; 59.7% with OVCAR-3 ovarian; 49.8% in the assay on HS 578T breast.
Turning to `C=C1C(=O)O[C@H]2[C@H]1CC/C(COC(=O)c1ccc(Cl)nc1)=C\CC[C@@]1(C)O[C@@H]21`, the growth in the assay with SK-MEL-2 melanoma is 40.4%; in the assay with EKVX NSCLC, 10.2%; in the assay with SN12C renal, 12.9%; with UO-31 renal, -39% (active); in the assay with TK-10 renal, -8.78% (active); with ACHN renal, -20.6% (active). Moreover, the growth in the assay with A498 renal was 87.2%; in the assay with CCRF-CEM leukemia, -32.1% (active); with MOLT-4 leukemia, -28.6% (active); in the assay on SR leukemia it was -13.2% (active); in the assay with RPMI-8226 leukemia it was -30% (active); in the assay with OVCAR-8 ovarian, -8.23% (active). The growth was 27.2% with OVCAR-5 ovarian; 27.9% in the assay with OVCAR-4 ovarian; 99.3% in the assay with SK-OV-3 ovarian; 13.1% in the assay on IGROV1 ovarian; -42.1% (active) in the assay with OVCAR-3 ovarian; 61.2% in the assay with HS 578T breast. In the assay with NCI/ADR-RES ovarian, the growth is 42.1%.
For the molecule `Cc1ccn2cc(Cc3cc(=O)oc4c3ccc3ccccc34)c(=O)nc2c1`, the growth is 80.6% with SK-MEL-2 melanoma; 92.5% in the assay on EKVX NSCLC; 96.4% in the assay with SN12C renal; 80.2% with UO-31 renal; 124% in the assay on TK-10 renal; 95.5% in the assay with ACHN renal. Moreover, the growth in the assay with A498 renal was 111%; with CCRF-CEM leukemia it was 95.8%; in the assay on MOLT-4 leukemia, 87.9%; in the assay on SR leukemia, 92.7%; with RPMI-8226 leukemia, 93.3%; in the assay with OVCAR-8 ovarian it was 100%. The growth with OVCAR-5 ovarian is 102%; in the assay on OVCAR-4 ovarian, 101%; in the assay on SK-OV-3 ovarian it was 90.1%; in the assay on IGROV1 ovarian, 97%; with OVCAR-3 ovarian, 104%; with HS 578T breast, 95.2%. Further, the growth with NCI/ADR-RES ovarian was 105%.
On to `O=C1c2ccccc2C(=O)c2c(NCCN=Cc3c(O)ccc4ccccc34)cccc21`, for which the growth was 107% with SK-MEL-2 melanoma; 73.3% in the assay with EKVX NSCLC; 85.2% in the assay with SN12C renal; 49.9% in the assay on UO-31 renal; 94.2% with TK-10 renal; 65.3% in the assay on ACHN renal. Further, the growth was 80.7% in the assay with A498 renal; -46.1% (active) in the assay with CCRF-CEM leukemia; 76.9% in the assay on MOLT-4 leukemia; 32% in the assay on SR leukemia; 78.7% with RPMI-8226 leukemia; 69.9% with OVCAR-8 ovarian. In addition, the growth is 112% in the assay with OVCAR-5 ovarian; 94.3% with OVCAR-4 ovarian; 84.2% in the assay on SK-OV-3 ovarian; 65.5% with IGROV1 ovarian; 83.7% in the assay on OVCAR-3 ovarian; 82.7% in the assay on HS 578T breast.
On to `Cc1cc[n+](CCCC[n+]2ccc(C)cc2)cc1`, for which the growth in the assay with SK-MEL-2 melanoma is 124%; with EKVX NSCLC, 97.2%; in the assay with SN12C renal it was 97.4%; in the assay with UO-31 renal, 96%; with TK-10 renal, 107%; in the assay with ACHN renal it was 104%. Besides, the growth is 121% in the assay on A498 renal; 91.7% in the assay on CCRF-CEM leukemia; 91.1% in the assay on MOLT-4 leukemia; 97.3% in the assay on SR leukemia; 94.2% in the assay on RPMI-8226 leukemia; 108% with OVCAR-8 ovarian. Also, the growth is 104% in the assay on OVCAR-5 ovarian; 114% with OVCAR-4 ovarian; 116% in the assay on SK-OV-3 ovarian; 99.7% with IGROV1 ovarian; 106% in the assay on OVCAR-3 ovarian; 104% in the assay on HS 578T breast. Moreover, the growth with NCI/ADR-RES ovarian was 97.8%.
